This is a sample that favours compounds with a hit; in the whole collection about 2.4% have one here.
S1P3 antagonist: blocks the human S1P3 receptor. Q99500. CHO S1P3 NFAT-BLA reporter, FRET fluorescence, antagonist mode. inhibition, % at 4.98 µM. hit rate 0.27% among 170,000. AID 485;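 active = inhibition above the plate cutoff, the mean inhibition of test wells on that plate plus 3 SD, cut at about 28% in these data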;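 note: cells challenged with S1P at its EC80 of 0.8 µM; blue over green emission ratio from cleaved BLA substrate after 4 h stimulation; 0% = S1P-stimulated wells and 100% = unstimulated DMSO-only wells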
S1P4 agonist: human S1P4 receptor agonism; O95977; S1P4-expressing cell line, agonist reporter assay; activation, % at 4.98 µM; hit rate 0.35% among 220,000; AID 1509; in the data active = activation above about 11%;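 note: 0% = DMSO vehicle and 100% = reference agonist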
PGE2 EP2 inh: inhibitors of human EP2 prostaglandin E2 receptor; P43116; C6 glioma cells expressing human EP2, cAMP TR-FRET; cells stimulated with saturating PGE2; inhibition, % at 25 µM; hit rate 0.52% among 260,000; AID 1422;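 active = percent inhibition above 40 after rounding to a whole number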;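 note: rat C6 glioma host cells with rolipram phosphodiesterase inhibitor present; the protocol text gives 20 µM as final concentration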
EP2 modulator: modulates human prostaglandin E2 receptor EP2 signaling | P43116 | induction, % at 25 µM | EP2-expressing cells, cAMP HTRF FRET, PGE2 co-stimulation | hit rate 0.83% among 260,000 | AID 940;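 active = compounds whose cAMP rise, as percent of the full-agonist control response, exceeds 60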;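 note: rat C6 glioma line stably carrying human EP2 under a CMV promoter; the protocol text gives 20 µM as final concentration; 100% = response of wells given 1 µM PGE2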
Insulin prom inh: TRM-6 insulin promoter activity inhibition; TRM-6 cells (human fetal islet line), insulin promoter-eGFP reporter, imaging; reporter expression induced with tamoxifen; hit rate 0.9% among 130,000; inhibition, % at 2 µM;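 active = inhibition above the mean plus 3 SD, with well images judged a real hit on visual review, cut at about 60% in these data, passing the limit was not always enough; inconclusive = inhibition over the cutoff but images rejected on review; inactive = inhibition not above the cutoff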
S1P4 antag: antagonists of human S1P4 receptor; hit rate 0.26% among 220,000; O95977; AID 1510; inhibition, % at 4.98 µM; S1P4-expressing cells, antagonist mode, reporter read-out; in the data active = inhibition above about 29%;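 note: 0% = wells stimulated with agonist and 100% = vehicle wells without agonist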
S1P4 agonist cf: human S1P4 agonism, confirmation; S1P4 agonist cell-based reporter assay; activation, % at 4.98 µM; hit rate 7% among 740; AID 1523; shares compounds with S1P4 agonist; in the data active = activation above about 12%;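 note: 0% = vehicle and 100% = full reference agonist response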
S1P1 ag: counter-screen for S1P4 agonists: agonists of human S1P1 | shares compounds with S1P4 agonist | S1P1 agonist cell-based assay, activation | activation, % at 4.98 µM | hit rate 4% among 740 | AID 1563; in the data active = activation above about 21%;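 note: 0% = vehicle wells and 100% = reference agonist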
Target sequence (P21453 whole entry, looked up): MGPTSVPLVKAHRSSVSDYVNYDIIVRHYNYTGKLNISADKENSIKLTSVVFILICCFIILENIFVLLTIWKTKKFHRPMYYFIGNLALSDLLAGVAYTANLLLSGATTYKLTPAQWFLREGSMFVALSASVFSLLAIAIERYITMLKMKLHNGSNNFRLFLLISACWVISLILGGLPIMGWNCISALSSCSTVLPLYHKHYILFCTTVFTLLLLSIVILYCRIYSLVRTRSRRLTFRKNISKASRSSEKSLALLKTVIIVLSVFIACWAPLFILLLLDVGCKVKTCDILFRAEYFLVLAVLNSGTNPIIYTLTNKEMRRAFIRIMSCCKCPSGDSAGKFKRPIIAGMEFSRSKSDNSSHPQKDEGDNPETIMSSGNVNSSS
* = called active by the depositor; i = inactive; ? = inconclusive; nt = no result shown.

SMILES	S1P3 antagonist	S1P4 agonist	PGE2 EP2 inh	EP2 modulator	Insulin prom inh	S1P4 antag	S1P4 agonist cf	S1P1 ag
O=C(O)CCC(=O)Nc1ccc(N2CCCCCC2)cc1	nt	1	nt	12	37	-13	nt	nt
Cc1ccc2nc(-c3ccc(NS(=O)(=O)c4ccc(F)c(F)c4)cc3)sc2c1	3	30*	5	-2	24	-1	1	-3
Cc1cc(=S)cc(C)n1CCO	0	11*	5	17	-57	-2	-1	1
COc1ccc(C2=NN(C(=O)CN3CCCC3)C(c3ccc(OC)cc3)C2)cc1 (stereo unspecified)	0	40*	8	-38	nt	12	-2	-8
CCCC(=O)Nc1nc2ccc(C)cc2s1	nt	nt	14	-32	nt	nt	nt	nt
COc1ccccc1C(=O)NCc1ccccc1	nt	2	7	23	-14	-24	nt	nt
Cc1cc(C(F)(F)F)c2c(NC/C=C/c3ccco3)n[nH]c2n1	nt	nt	16	-92	nt	nt	nt	nt
CCCc1nn(C)c(C(N)=O)c1[N+](=O)[O-]	1	12*	6	13	38	-15	-1	3
CCOC(=O)c1ccc2c(c1)C(=O)N(C1CCCCC1)C2=O	32	25*	10	3	-21	-17	-2	4
COc1ccc(C2NC(=O)NC(C)=C2C(=O)Nc2ccc(C)c(C)c2)cc1OC (stereo unspecified)	nt	nt	15	-3	nt	nt	nt	nt
CC(C)Oc1cccc(C(=O)NC(=S)Nc2ccc(N3CCOCC3)cc2)c1	nt	nt	18	13	nt	nt	nt	nt
COc1ccccc1C1CC(c2ccco2)=NN1S(C)(=O)=O (stereo unspecified)	-6	30*	16	36	nt	-13	-2	-6
O=C(N/N=C/c1cccs1)c1cccnc1	3	2	9	-23	nt	-11	nt	nt
Cc1cc(NC(=O)c2ccccc2)ncc1NC(=O)C(C)C	nt	nt	8	-2	nt	nt	nt	nt
CC(C)NC(=O)C1CCN(C(=O)c2cc3sccc3n2Cc2ccc(F)cc2)CC1	-2	16*	-5	-22	nt	2	0	7
O=C1c2cccc3cc([N+](=O)[O-])cc(c23)C(=O)N1CCN1CCCC1	-14	24*	6	-8	nt	-64	23*	92*
CCOc1ccc(NC(=O)CCn2c(=O)[nH]c3ccsc3c2=O)cc1	nt	24*	10	-14	-17	-3	-1	-4
COC(=O)c1ccc2c(c1)C(=O)/C(=C/c1ccc(C)cc1)O2	7	13*	9	28	-12	-23	-1	-2
Cc1cc(C)c2cc(CN(Cc3ccc(F)cc3)Cc3nnnn3C3CCCC3)c(=O)[nH]c2c1	nt	nt	10	8	nt	nt	nt	nt
O=S(=O)(NC1CCCCC1NS(=O)(=O)c1ccc(F)cc1)c1ccc(F)cc1 (stereo unspecified)	12	15*	8	7	i	-12	-2	-1
CCOC(=O)c1c(NC(=O)COC(=O)c2cc(OC)c(OC)cc2[N+](=O)[O-])sc(C)c1C	-8	17*	6	44	nt	-8	-1	2
CCCCNC(=O)Cc1ccc(Br)cc1	-12	13*	10	7	nt	-15	-2	-3
CCN(CC)CCN(Cc1cc2c(C)ccc(C)c2[nH]c1=O)C(=O)Nc1ccccc1	nt	nt	9	-71	nt	nt	nt	nt
CCOC(=O)c1cn(CC)c2cc(N3CCOCC3)c(F)cc2c1=O	-9	14*	11	33	-21	-5	-2	-3
Cc1csc(NC(=O)CCc2c(C)nc3cc(-c4ccc(Cl)cc4)nn3c2C)n1	-21	196*	5	-51	0	2	0	1
SMILES	S1P3 antagonist	S1P4 agonist	PGE2 EP2 inh	EP2 modulator	Insulin prom inh	S1P4 antag	S1P4 agonist cf	S1P1 ag
O=C(c1cccc(Cl)c1)N1CCN(C2CCCCC2)CC1	nt	nt	8	8	nt	nt	nt	nt
Cc1ccccc1/C=N\NC(=O)c1ccc(Cn2cccn2)o1	13	47*	12	-10	-58	-16	-2	-3
CNCc1c(C)nn(-c2ccccc2)c1C	-19	34*	7	-14	50	-4	-2	-1
CC1Cc2nc(SCC(N)=O)n(Cc3ccccc3)c(=O)c2S1 (stereo unspecified)	-18	nt	12	28	nt	nt	nt	nt
COC(=O)CSc1ncnc2c1sc1nc(N3CCOCC3)c3c(c12)CCCC3	nt	1	7	41	13	-10	nt	nt
CS(=O)(=O)N1CCc2cc(C(=O)N3CCOCC3)ccc21	-7	27*	19	24	6	2	-2	-3
CCOc1cc(CCC(=O)N2CCc3onc(-c4cccc(OC)c4)c3C2)on1	nt	nt	7	-28	nt	nt	nt	nt
Cc1oc2cc(OC(=O)c3ccco3)ccc2c(=O)c1-c1nc2ccccc2n1C	-10	12*	6	25	36	-13	-2	-3
COC(=O)c1ccccc1NC(=O)CC#N	-24	-1	12	-2	-32	-13	nt	nt
CCC1OC(=O)[C@H](C)C(=O)[C@H](C)[C@@H](OC2O[C@H](C)C[C@H](N(C)C)[C@H]2O)[C@](C)(OC)C[C@@H](C)C(=O)[C@H](C)[C@H]2N(CCCCn3cnc(-c4cccnc4)c3)C(=O)OC12C (stereo partly specified)	nt	nt	8	0	nt	nt	nt	nt
COc1ccc(CCN2C(=O)CC(NCc3ccc4c(c3)OCO4)C2=O)cc1OC (stereo unspecified)	-8	19*	10	-28	-12	-2	-3	0
NS(=O)(=O)c1ccc(N/N=C/c2cn(-c3ccccc3)nc2-c2cccs2)c([N+](=O)[O-])c1	-32	38*	13	1	nt	1	-3	-6
COc1cc(OC)cc(C(=O)Nc2nccs2)c1	nt	nt	8	-46	nt	nt	nt	nt
Cc1ccc(Nc2c(-c3ccc(C)o3)nc3ncccn23)cc1	0	11*	10	-18	nt	2	-1	2
O=C(CN1CCN(c2ccccc2O)CC1)Nc1ccc2c(c1)CCC2	-6	13*	9	-20	nt	-3	-1	0
O=C(Nc1ccc2nc(-c3ccc4nc[nH]c4c3)[nH]c2c1)c1cccs1	nt	-2	3	-34	50	-14	nt	nt
CC1CN(C(C)C)CCC1CCc1ccc(NC(=O)c2ccn[nH]2)cc1 (stereo unspecified)	nt	nt	nt	-4	nt	nt	nt	nt
CC(Nc1ccc2c(c1)OCCO2)C(=O)N1c2ccccc2CC1C (stereo unspecified)	-3	16*	9	-26	nt	-8	29*	-1
CCCCOc1ccc(C(=O)N/C(=C/C=C/c2ccccc2)C(=O)NCCCO)cc1	-2	13*	4	9	28	-16	-1	-4
O=C(CCCc1ccccc1)Nc1ccc(S(=O)(=O)N2CCCCC2)cc1	nt	nt	21	-47	nt	nt	nt	nt
COc1ccc(C2CC(c3ccc(Br)cc3)=NN2C(=O)c2cccnc2)cc1 (stereo unspecified)	7	12*	6	21	0	-17	0	2
CCCCNC(=O)c1cccc2c(=O)c(C)c(-c3ccccc3)oc12	-10	0	7	-2	nt	-16	nt	nt
CCn1c(CSc2nc(C)cc(C)n2)nnc1SCC(=O)N1CCCCC1C (stereo unspecified)	nt	nt	14	-15	nt	nt	nt	nt
N#Cc1cc2c(=O)n3ccccc3nc2n(-c2ccccc2Cl)c1=O	-48	28*	5	3	-61	-52	16*	29*
